Data on 28 compounds can be found in PubChem BioAssay (Tox21).

Assay [1] in a line: qHTS assay to identify small molecule antagonists of the estrogen related receptor (ERR) signaling pathway from Tox21 library - cell viability counter screen (AID 1224834). Note: nearly all actives have a fitted effect of over 30% in size. Note: potency is the fitted concentration of half-maximal effect. Summed up: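 After 17.5 h of compound exposure at 37 C, ERR cells are incubated with CellTiter-Fluor for 30 min and fluorescence intensity serves as the viability measure.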
Assay [2] has as its target Luciferin 4-monooxygenase (Photinus pyralis) (UniProt P08659). Description: qHTS assay to identify small molecule inhibitors of firefly luciferase (AID 1224835). For activity change, negative = inhibition: series mostly up to about 120 µM. Note: nearly all actives have a fitted effect of over 25% in size. Note: potency is the fitted concentration of half-maximal effect. In a few lines:
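Biochemical qHTS: compounds run as interplate titrations against purified firefly enzyme, with D-luciferin and ATP each at its KM concentration. Light output recorded by CCD imaging.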
In general terms: qHTS replaces the single test concentration by a dilution series.

Assay [3] can be described thus: qHTS assay to identify small molecule agonists of the constitutive androstane receptor (CAR) signaling pathway - cell viability counter screen (AID 1224836). Note: series mostly up to about 92 µM; nearly all actives have a fitted effect of over 45% in size. Summed up:
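HepG2 cells stably carrying hCAR and a CYP2B6-2.2kb reporter were plated 4 h, then given compounds at 15 concentrations plus PK11195 (final 0.75 uM). After 23 h at 37 C, viability was read by CellTiter-Fluor fluorescence.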

The nature of assay [4]: qHTS assay to identify small molecule antagonists of the constitutive androstane receptor (CAR) signaling pathway - cell viability counter screen (AID 1224837). For activity change, negative = cytotoxicity: series mostly up to about 92 µM. Note: nearly all actives have a fitted effect of over 45% in size. Note: potency is the fitted concentration of half-maximal effect. Summed up:
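Counter screen run in HepG2-CYP2B6-hCAR cells: 4 hr settle, compound titration (15 concentrations) with 50 nM CITCO, 23 hr at 37 C/5% CO2, CellTiter-Fluor fluorescence.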

Assay [5] in a line: qHTS assay to identify small molecule antagonists of the estrogen related receptor signaling pathway with the pleiotropic PPARgamma coactivator (PGC) from Tox21 10K library - cell viability counter screen (AID 1224840; active = well fitted cell-killing curve with a large enough effect in the repeat runs, not every such curve was filed as active; note: nearly all actives have a fitted effect of over 40% in size; note: potency is the fitted concentration of half-maximal effect). Summed up: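 Following seeding of 2,000 PGC/ERR cells/well and 6 hours' incubation, test compounds were delivered in DMSO. The plates then sat 17.5 hours at 37 C before a fluorogenic live-cell protease reagent (CellTiter-Fluor) was read after 30 min.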

In assay [6] the target is Thyrotropin receptor (Homo sapiens) (UniProt P16473). Description: qHTS assay to identify small molecule agonists of the thyroid stimulating hormone receptor (TSHR) signaling pathway (AID 1224843; calls by dose curve; note: nearly all actives have a fitted effect of over 45% in size). Summed up: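 Steps: seed 800 TSHR-HEK293 cells per well; add test compound and hold 30 min at ambient temperature; dispense cAMP-d2 then anti-cAMP cryptate; incubate 1 h at ambient; measure fluorescence intensity.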

Assay [7] concerns the target Nuclear receptor subfamily 1 group I member 3 (Homo sapiens) (UniProt Q14994). Description: qHTS assay to identify small molecule antagonists of the constitutive androstane receptor (CAR) signaling pathway (AID 1224838). Note: nearly all actives have a fitted effect of over 40% in size. Note: potency is the fitted concentration of half-maximal effect. In a few lines: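 Cell line: HepG2 double-stable for hCAR and CYP2B6-2.2kb reporter. Agonist: CITCO, 50 nM final. Compounds: 15 concentrations, 24 h, 37 C. Detection: ONE-Glo luminescence.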

Assay [8] shares this target. The assay can be described thus: qHTS assay to identify small molecule agonists of the constitutive androstane receptor (CAR) signaling pathway (AID 1224839). For activation: series mostly up to about 92 µM. Note: nearly all actives have a fitted effect of over 15% in size. Note: potency is the fitted concentration of half-maximal effect. Summed up: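 HepG2 cells stably expressing hCAR and a CYP2B6-2.2kb luciferase reporter were treated with compounds at 15 concentrations plus 0.75 uM PK11195 (final) for 24 h at 37 C; luminescence was read after ONE-Glo addition.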

Assay [9] can be described thus: qHTS assay to identify small molecule agonists of the estrogen related receptor signaling pathway with the pleiotropic PPARgamma coactivator (PGC) from Tox21 10K library (AID 1224842). Note: nearly all actives have a fitted effect of over 15% in size. In a few lines: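 PGC/ERR reporter cell line, 2,000 cells per well, incubated 6 h at 37 C before 23 nL compound in DMSO was added. After 18 h at 37 C, One-Glo luminescence read following 30 min at room temperature.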

A short description of assay [10]: qHTS assay to identify small molecule antagonists of the estrogen related receptor signaling pathway with the pleiotropic PPARgamma coactivator (PGC) from Tox21 10K library (AID 1224841; call rule not given here; note: actives are mostly falling curves and most rising ones were filed inactive; nearly all actives have a fitted effect of over 50% in size; note: potency is the fitted concentration of half-maximal effect; for activity, negative = inhibition: series mostly up to about 92 µM). In a few lines:
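qHTS antagonist format: PGC/ERR cells, 2k/well, compound in DMSO by pin transfer after 6 h attachment, 18 h treatment at 37 C, One-Glo luminescence read at 30 min.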

Records with an inconclusive call do not appear. Unmarked numbers belong to inactive results. Activity calls are given as the source filed them. Unless noted, calls come from the whole dose curve; as a rule, active = well fitted curve in the direction sought with a large enough effect in the repeat runs; inconclusive = weak or mixed curves; inactive = no such curve, though single readings can be large; an effect the other way counts as inactive or inconclusive.
% is set by controls: 0 for no effect and ±100 for the full control effect.

Nuclear receptor subfamily 1 group I member 3 (Homo sapiens), sequence (Q14994 whole entry, looked up): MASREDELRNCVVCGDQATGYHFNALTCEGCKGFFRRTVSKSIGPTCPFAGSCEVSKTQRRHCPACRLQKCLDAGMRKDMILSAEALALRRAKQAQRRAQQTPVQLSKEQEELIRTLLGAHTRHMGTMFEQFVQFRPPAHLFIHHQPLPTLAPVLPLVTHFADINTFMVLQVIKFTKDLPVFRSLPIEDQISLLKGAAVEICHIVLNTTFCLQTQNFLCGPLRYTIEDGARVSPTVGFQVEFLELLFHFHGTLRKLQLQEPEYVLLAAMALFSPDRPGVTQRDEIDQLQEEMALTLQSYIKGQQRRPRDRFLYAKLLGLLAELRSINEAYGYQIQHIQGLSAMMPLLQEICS
Thyrotropin receptor (Homo sapiens), sequence (P16473 whole entry, looked up): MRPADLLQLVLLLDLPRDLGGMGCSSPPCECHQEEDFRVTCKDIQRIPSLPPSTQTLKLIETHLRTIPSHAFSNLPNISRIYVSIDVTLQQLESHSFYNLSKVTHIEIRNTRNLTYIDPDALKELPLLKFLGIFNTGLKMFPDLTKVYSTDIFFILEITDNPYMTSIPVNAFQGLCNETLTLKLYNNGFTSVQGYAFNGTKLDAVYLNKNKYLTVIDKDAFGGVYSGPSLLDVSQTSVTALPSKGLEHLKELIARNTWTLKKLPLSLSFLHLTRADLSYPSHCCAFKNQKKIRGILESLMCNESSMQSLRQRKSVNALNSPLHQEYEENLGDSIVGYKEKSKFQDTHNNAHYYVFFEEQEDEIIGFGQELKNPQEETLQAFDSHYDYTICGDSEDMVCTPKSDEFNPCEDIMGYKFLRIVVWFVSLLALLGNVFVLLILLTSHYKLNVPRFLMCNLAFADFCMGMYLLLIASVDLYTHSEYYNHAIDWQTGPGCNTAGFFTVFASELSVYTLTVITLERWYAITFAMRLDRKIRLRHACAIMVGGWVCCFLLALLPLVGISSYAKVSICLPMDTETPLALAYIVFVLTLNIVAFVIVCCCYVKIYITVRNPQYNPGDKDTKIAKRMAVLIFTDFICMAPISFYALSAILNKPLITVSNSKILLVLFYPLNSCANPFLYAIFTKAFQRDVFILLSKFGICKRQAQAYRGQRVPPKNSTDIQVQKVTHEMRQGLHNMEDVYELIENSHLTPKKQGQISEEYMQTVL
Luciferin 4-monooxygenase (Photinus pyralis), sequence (P08659 whole entry, looked up): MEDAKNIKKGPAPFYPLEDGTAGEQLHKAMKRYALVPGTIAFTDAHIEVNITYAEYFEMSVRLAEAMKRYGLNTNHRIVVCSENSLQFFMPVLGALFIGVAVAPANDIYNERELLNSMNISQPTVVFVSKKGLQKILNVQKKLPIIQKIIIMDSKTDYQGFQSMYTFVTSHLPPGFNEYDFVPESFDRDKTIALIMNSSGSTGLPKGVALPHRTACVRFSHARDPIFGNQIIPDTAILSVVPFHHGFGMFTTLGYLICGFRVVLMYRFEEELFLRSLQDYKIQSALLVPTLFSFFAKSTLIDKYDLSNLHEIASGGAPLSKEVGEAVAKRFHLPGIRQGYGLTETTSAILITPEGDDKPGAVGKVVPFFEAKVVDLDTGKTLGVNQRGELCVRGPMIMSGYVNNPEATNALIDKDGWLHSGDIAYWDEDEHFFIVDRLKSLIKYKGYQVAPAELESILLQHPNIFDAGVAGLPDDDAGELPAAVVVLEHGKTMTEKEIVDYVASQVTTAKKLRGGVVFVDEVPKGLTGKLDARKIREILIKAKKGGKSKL

For `CN1CCN(C(c2ccccc2)c2ccccc2)CC1`, the Potency result in assay [1], in [2], in [3], in [4], in [5] and in assay [6] was “inactive” in each case.
Consider `CCC(Cl)CCC(Cl)C(Cl)CC(Cl)C(Cl)C(Cl)CCl` (stereo unspecified), for which the Potency result in assay [1], in assay [2], in assay [4], in assay [7], in assay [8] and in assay [5] was “inactive” in each case. Besides, the Potency result in assay [9] and in assay [6] was “inactive” in each case.
As for `CC(C)(C)Cl`, the Potency entry in assay [1], in [2], in assay [4], in assay [7], in assay [8] and in assay [5] was “inactive” throughout. The Potency entry in [6] is “inactive”.
On to `COc1cc(C(=O)OCCCN2CCCN(CCCOC(=O)c3cc(OC)c(OC)c(OC)c3)CC2)cc(OC)c1OC`, for which the Potency in assay [1] is 23.7 µM (active). Besides, the Potency entry in [2], in assay [3], in assay [7], in [8], in assay [10] and in assay [9] was “inactive” throughout. For the same compound, in assay [6], the Potency entry is “inactive”.
With `CCN(CC)CCNc1ccc(CNC=O)c2sc3ccc(OC)cc3c(=O)c12`, the Potency is 7.7 µM (active) in [1], 8.63 µM (active) in assay [4] and 6.11 µM (active) in assay [5]. Also, the Potency result in assay [2], in [10] and in [6] was “inactive” in each case.
For `Cc1[nH]c(C)c(Cl)c(=O)c1Cl`, the results for the viability change, negative = cytotoxic in assay [1], in assay [3] and in [5] were 0.386% [at 19 µM], 3.99% [at 19 µM] and 12.2% [at 19 µM], respectively. The activity change, negative = inhibition in assay [2] is -1.3% [at 23.6 µM]. The activity change, negative = cytotoxicity in assay [4] was 8.34% [at 19 µM]. For the same compound, the activation in [6] is 2.76% [at 19 µM].
As for `COc1cc2c(cc1OC)C(C(C(=O)N(CCc1ccc(OC)c(OC)c1OC)CCc1ccc(OC)c(OC)c1OC)c1ccccc1)=NCC2` (stereo unspecified), the Potency in [1] is 23.7 µM (active). In addition, the Potency entry in assay [2], in assay [3], in assay [4] and in assay [6] was “inactive” each time.
For `CCOC(=O)Cc1cccc2ccccc12`, the Potency entry in assay [1], in assay [2], in [4], in assay [7], in assay [5] and in [10] was “inactive” in each case. Moreover, the Potency in assay [8] is 30.6 µM (active).
Regarding `C=C(C)C(=O)OCC`, the Potency entry in assay [1], in assay [2], in [3], in assay [4], in [5] and in assay [6] was “inactive” in each case.
With `CCCCCCCCCCCC(=O)OC[C@@H](O)[C@H]1OC[C@H](OCCO)[C@H]1OCCO`, the Potency entry in [1], in assay [2], in assay [4], in assay [7], in assay [8] and in assay [5] was “inactive” throughout. Further, the Potency entry in assay [6] is “inactive”.
With `O=[N+]([O-])c1ccc2[nH]ncc2c1`, the Potency result in [1], in assay [2], in [3], in [4], in [5] and in assay [6] was “inactive” in each case.
`Nc1ccc(S(=O)(=O)Nc2ccccc2)cc1`: the Potency result in [1], in [2], in [4], in assay [7], in [8] and in assay [5] was “inactive” throughout. The Potency result in assay [6] was “inactive”.
In the case of `C=CCOc1ccccc1OCC(O)CNC(C)C` (stereo unspecified), the Potency result in assay [1], in assay [2], in assay [4], in assay [7], in assay [8] and in assay [5] was “inactive” in each case. The Potency entry in assay [10] and in assay [9] was “inactive” in each case.
On to `COc1ccc(S(=O)(=O)N2C(=O)[C@@](c3ccccc3OC)(N3C[C@H](O)C[C@H]3C(=O)N(C)C)c3cc(Cl)ccc32)c(OC)c1`, for which the Potency in assay [1] was 30.6 µM (active); in assay [4], 24.3 µM (active); in assay [5], 30.6 µM (active). Moreover, the Potency result in [2] and in [7] was “inactive” throughout.
With `CC(COCCO)OCCO` (stereo unspecified), the Potency result in assay [1], in [2], in assay [3], in assay [4], in assay [5] and in [6] was “inactive” throughout.
For `O=C(OCCCCCCOC(=O)c1ccccc1)c1ccccc1`, the Potency entry in assay [1], in assay [2], in assay [4], in [7], in assay [8] and in [5] was “inactive” each time. In addition, the Potency result in assay [10] and in assay [9] was “inactive” each time.
For `C/C=C(/C(=C/C)c1ccc(OC(C)=O)cc1)c1ccc(OC(C)=O)cc1`, the Potency entry in assay [1], in assay [2], in [3], in assay [4], in assay [5] and in assay [6] was “inactive” each time.
Turning to `CC[N+]1(CC)CCC(=C(c2ccccc2)c2ccccc2)C1C` (stereo unspecified), the Potency entry in assay [1], in assay [2], in [4], in assay [7], in assay [8] and in [5] was “inactive” throughout. The Potency entry in assay [6] was “inactive”.
`CC(C)(C)OCC1CO1` (stereo unspecified): the Potency result in assay [1], in assay [2], in [3], in [4], in assay [5] and in assay [6] was “inactive” each time.
For `N=c1ccn2c(n1)O[C@H]1[C@H](O)[C@@H](CO)O[C@H]12`, the Potency entry in assay [1], in [2], in assay [3], in assay [4], in assay [5] and in assay [6] was “inactive” each time.
As to `CN(C)c1ccc(/C=C/c2ccc([N+](=O)[O-])cc2)cc1`, the viability change, negative = cytotoxic in [1] is 1.01% [at 8.39 µM]; in [3], 5.96% [at 8.39 µM]. Further, the activity change, negative = cytotoxicity in assay [4] was 11.7% [at 8.39 µM]. In addition, the activity, negative = inhibition in assay [7] is 47.3% [at 8.39 µM]. Further, the Potency in assay [8] is 0.872 µM (active). In addition, in assay [6], the activation is -1.26% [at 8.39 µM].
As for `CC(C)Cc1ccc(C(C)C(=O)OCc2ccccn2)cc1` (stereo unspecified), the Potency result in [1], in assay [3], in assay [4] and in assay [5] was “inactive” throughout.
Consider `CCO[C@H](Cc1ccc(OCCc2ccc(OS(C)(=O)=O)cc2)cc1)C(=O)O`, for which the Potency result in [1], in assay [3], in assay [4], in [7], in assay [8] and in [5] was “inactive” each time.
`CCN(CC)c1ccc(C(=C2C=CC(=[N+](CC)CC)C=C2)c2cc(S(=O)(=O)O)ccc2S(=O)(=O)[O-])cc1`: the Potency in assay [1] is 29.8 µM (active); in [2], 12.3 µM (active); in [7], 11.9 µM (active); in [10], 11.9 µM (active). Moreover, the Potency result in assay [8] is “inactive”.
`CC(=O)c1ccc2c(c1)N(CCCN1CCC(CCO)CC1)c1ccccc1S2`: the Potency in assay [1] is 23.7 µM (active). In addition, the Potency result in assay [2], in assay [8] and in assay [5] was “inactive” each time.
Regarding `C[C@@H](c1ncncc1F)C(O)(Cn1cncn1)c1ccc(F)cc1F` (stereo partly specified), the Potency result in assay [1], in assay [2], in assay [4], in assay [5], in [9] and in [6] was “inactive” in each case.
For the compound `O=S(c1cc(Cl)cc(Cl)c1O)c1cc(Cl)cc(Cl)c1O`, the Potency result in [1], in [3], in assay [4], in assay [7], in assay [8] and in assay [5] was “inactive” throughout. Besides, the Potency entry in assay [9] and in [6] was “inactive” each time.
For the compound `CCCCC1=NC2(CCCC2)C(=O)N1Cc1ccc(-c2ccccc2-c2nn[nH]n2)cc1`, the Potency entry in [2], in [3], in [4], in [7], in assay [8] and in assay [5] was “inactive” in each case.
